This note sets out measurements from PubChem BioAssay (EPA / NIEHS).

Read-out in test [1]: Tissue plasminogen activator (tPA), PLAT (gene 5327)
The test can be described thus: BSK_BE3C_tPA: BioMAP Diversity Plus: BE3C Assay for Tissue plasminogen activator (tPA) Biomarker Activity (AID 2283041).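 On outcome: tPA level quantified by ELISA one day after compound addition.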 Particulars: primary human bronchial epithelial cells; actives raise or lower the signal. An outline of the steps:
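Gain- or loss-of-signal in tPA, measured by ELISA, derived by bidirectional fitting against DMSO. Cells: human primary bronchial epithelial; read at 24 h after chemical dosing.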

Read-out in test [2]: Interleukin-8 (IL8), CXCL8 (gene 3576)
The test can be described thus: BSK_CASM3C_IL8: BioMAP Diversity Plus: CASM3C Assay for Interleukin-8 (IL8) Biomarker Activity (AID 2283042).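 Further: IL-8 protein level quantified by ELISA.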 Particulars: primary human coronary artery smooth muscle cells; actives raise or lower the signal.

Read-out in test [3]: Human Leukocyte Antigen - DR isotype (HLADR), HLA-DRA (gene 3122)
The test can be described thus: BSK_CASM3C_HLADR: BioMAP Diversity Plus: CASM3C Assay for Human Leukocyte Antigen - DR isotype (HLADR) Biomarker Activity (AID 2283043).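 Further: cell-surface HLA-DR protein level quantified by ELISA.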 The settings on record: primary human coronary artery smooth muscle cells; actives raise or lower the signal.

Read-out in test [4]: Macrophage colony-stimulating factor (MCSF), CSF1 (gene 1435)
The experiment in a line: BSK_CASM3C_MCSF: BioMAP Diversity Plus: CASM3C Assay for Macrophage colony-stimulating factor (MCSF) Biomarker Activity (AID 2283044).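 Further: M-CSF protein amount quantified by ELISA after 24 h exposure.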 Particulars: primary human coronary artery smooth muscle cells; actives raise or lower the signal.

Read-out in test [5]: Low-density lipoprotein receptor (LDLR), LDLR (gene 3949)
The test can be described thus: BSK_CASM3C_LDLR: BioMAP Diversity Plus: CASM3C Assay for Low-density lipoprotein receptor (LDLR) Biomarker Activity (AID 2283045).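 Further: LDLR protein level on the cell surface quantified by ELISA.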 Particulars: primary human coronary artery smooth muscle cells; actives raise or lower the signal.

Read-out in test [6]: Monocyte Chemoattractant Protein-1 (MCP1), CCL2 (gene 6347)
The test can be described thus: BSK_CASM3C_MCP1: BioMAP Diversity Plus: CASM3C Assay for Monocyte Chemoattractant Protein-1 (MCP1) Biomarker Activity (AID 2283046).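 Further: MCP-1 level quantified by ELISA 24 h after dosing.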 Particulars: primary human coronary artery smooth muscle cells; actives raise or lower the signal.

Test [7] can be described thus: BSK_CASM3C_Proliferation: Cell Proliferation Assessment in the BioMAP Diversity Plus: CASM3C Assay (AID 2283047).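 Further: sulforhodamine B total protein stain as relative cell number at 560 nm; sub-confluent cells exposed 48 h before staining; fitted both ways against DMSO so gain or loss of cell number.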 The settings on record: primary human coronary artery smooth muscle cells.
Read-out in test [8]: Monokine induced gamma interferon (MIG), CXCL9 (gene 4283)
The test can be described thus: BSK_CASM3C_MIG: BioMAP Diversity Plus: CASM3C Assay for Monokine induced gamma interferon (MIG) Biomarker Activity (AID 2283048).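 Further: MIG protein level measured by ELISA.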 Particulars: primary human coronary artery smooth muscle cells; actives raise or lower the signal.

Read-out in test [9]: serum amyloid A (SAA), SAA1 (gene 6288)
The experiment in a line: BSK_CASM3C_SAA: BioMAP Diversity Plus: CASM3C Assay for serum amyloid A (SAA) Biomarker Activity (AID 2283049).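 Further: SAA protein level quantified by ELISA.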 Particulars: primary human coronary artery smooth muscle cells; actives raise or lower the signal.

Test [10] can be described thus: BSK_CASM3C_SRB: Viability Assessment in the BioMAP Diversity Plus: CASM3C Assay (AID 2283050).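 Further: total protein by SRB staining as cytotoxicity measure in parallel cultures; cells exposed to compound for 24 h.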 The settings on record: primary human coronary artery smooth muscle cells.
Read-out in test [11]: Thrombomodulin, THBD (gene 7056)
The test can be described thus: BSK_CASM3C_Thrombomodulin: BioMAP Diversity Plus: CASM3C Assay for Thrombomodulin Biomarker Activity (AID 2283051).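 Further: thrombomodulin protein level measured by ELISA 24 h after dosing.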 The settings on record: primary human coronary artery smooth muscle cells; actives raise or lower the signal.

Read-out in test [12]: Tissue Factor, F3 (gene 2152)
The test can be described thus: BSK_CASM3C_TissueFactor: BioMAP Diversity Plus: CASM3C Assay for Tissue Factor Biomarker Activity (AID 2283052).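 Further: cell surface tissue factor protein level read by ELISA.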 Particulars: primary human coronary artery smooth muscle cells; actives raise or lower the signal.

Read-out in test [13]: Interferon-gamma inducible Protein 10 (IP10), CXCL10 (gene 3627)
The test can be described thus: BSK_hDFCGF_IP10: BioMAP Diversity Plus: hDFCGF Assay for Interferon-gamma inducible Protein 10 (IP10) Biomarker Activity (AID 2283053). Particulars: primary human foreskin fibroblasts; actives raise or lower the signal. The essentials:
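Cells: human dermal foreskin fibroblasts. Exposure: 24 h post-dosing. Detection: IP-10 ELISA, with values expressed against DMSO controls and fitted in both directions.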

Read-out in test [14]: Urokinase-type plasminogen activator receptor (uPAR), PLAUR (gene 5329)
The experiment in a line: BSK_CASM3C_uPAR: BioMAP Diversity Plus: CASM3C Assay for Urokinase-type plasminogen activator receptor (uPAR) Biomarker Activity (AID 2283054).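 Further: cell-surface uPAR protein level quantified by ELISA.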 Particulars: primary human coronary artery smooth muscle cells; actives raise or lower the signal.

Read-out in test [15]: Vascular cell adhesion molecule 1 (VCAM1), VCAM1 (gene 7412)
The experiment in a line: BSK_CASM3C_VCAM1: BioMAP Diversity Plus: CASM3C Assay for Vascular cell adhesion molecule 1 (VCAM1) Biomarker Activity (AID 2283055).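 Further: VCAM-1 protein level quantified by ELISA on the cells.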 Particulars: primary human coronary artery smooth muscle cells; actives raise or lower the signal.

Read-out in test [16]: Collagen III, COL3A1 (gene 1281)
The experiment in a line: BSK_hDFCGF_CollagenIII: BioMAP Diversity Plus: hDFCGF Assay for Collagen III Biomarker Activity (AID 2283056). Particulars: primary human foreskin fibroblasts; actives raise or lower the signal. An outline of the steps: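 Human foreskin primary fibroblasts were exposed to test chemicals for 24 h, after which collagen III was quantified by ELISA. Activity was fitted bidirectionally against DMSO as negative control and baseline.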

Read-out in test [17]: Epidermal growth factor receptor (EGFR), EGFR (gene 1956)
The experiment in a line: BSK_hDFCGF_EGFR: BioMAP Diversity Plus: hDFCGF Assay for Epidermal growth factor receptor (EGFR) Biomarker Activity (AID 2283057). Particulars: primary human foreskin fibroblasts; actives raise or lower the signal. The essentials:
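Dosing human primary skin fibroblasts, then measuring surface EGFR by ELISA at 24 h, gives the endpoint; gains and losses relative to DMSO were fitted in both directions.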

Read-out in test [18]: Interleukin-8 (IL8), CXCL8 (gene 3576)
The experiment in a line: BSK_hDFCGF_IL8: BioMAP Diversity Plus: hDFCGF Assay for Interleukin-8 (IL8) Biomarker Activity (AID 2283058). Particulars: primary human foreskin fibroblasts; actives raise or lower the signal. The essentials:
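hDFCGF human dermal fibroblasts; 24 h chemical exposure; IL-8 by ELISA; bidirectional curve fit vs DMSO baseline; gain or loss of signal scored.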

A short description of test [19]: BSK_hDFCGF_Proliferation: Cell Proliferation Assessment in the BioMAP Diversity Plus: hDFCGF Assay (AID 2283059).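 Further: curves fitted for both rise and fall of signal versus DMSO baseline.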 Particulars: primary human foreskin fibroblasts. The essentials:
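Primary human foreskin fibroblasts, sub-confluent; […]; 10% TCA fix, 0.1% SRB stain, A560 total protein. Gain/loss fitted bidirectionally vs DMSO control.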

Read-out in test [20]: Macrophage colony-stimulating factor (MCSF), CSF1 (gene 1435)
The test can be described thus: BSK_hDFCGF_MCSF: BioMAP Diversity Plus: hDFCGF Assay for Macrophage colony-stimulating factor (MCSF) Biomarker Activity (AID 2283060). The settings on record: primary human foreskin fibroblasts; actives raise or lower the signal. The essentials:
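Human foreskin primary fibroblasts were treated with test chemical for 24 h, and M-CSF was then measured by ELISA. Data were fitted bidirectionally against DMSO as the negative control and activity baseline.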

Calls of active or inactive are those of the source. How the source made its calls: active means hit-call score of the fitted dose curve at least 0.9, where 1 is the maximum; inactive means score below 0.9.

In the case of `c1ccc(OCCOc2ccccc2)cc1`, the outcome in test [1], in test [2], in [3], in test [4], in test [5] and in test [6] was inactive. For the same compound, the outcome in test [7], in test [8], in [9], in test [10], in test [11] and in [12] was inactive. In addition, the result in [13], in test [14], in test [15], in test [16], in test [17] and in test [18] was inactive. Further, the outcome in test [19] and in [20] was inactive.

What is called AC50 is the concentration giving half of the maximal activity seen. `Nc1ccc(N)c([N+](=O)[O-])c1`: the outcome in test [1], in test [2], in test [3], in [4], in [5] and in test [7] was inactive. The outcome in [8], in [9], in test [10], in test [11], in [13] and in [14] was inactive. Further, the outcome in test [15], in [16], in test [17], in test [18] and in [20] was inactive. The AC50 in test [6] is 7.95 µM (active); in [12] it was 0.037 µM (active); in test [19] it was 13.4 µM (active).

In the case of `CCn1cc(C(=O)O)c(=O)c2ccc(C)nc21`, the result in test [1], in test [2], in test [3], in [4], in [5] and in test [6] was inactive. Moreover, the outcome in [7], in [8], in [9], in test [10], in test [11] and in test [12] was inactive. Moreover, the result in [13], in [14], in test [15], in [16], in [17] and in test [18] was inactive. Moreover, the outcome in [19] and in test [20] was inactive.

`CCCCCCCCCC(=O)OCC`: the AC50 in [1] is 20 µM (active); in test [2], 37 µM (active); in test [3] it was 32.5 µM (active); in test [4], 31.4 µM (active); in test [5], 36.4 µM (active); in test [6] it was 31.9 µM (active). For the same compound, the AC50 in test [7] was 20 µM (active); in [8], 31.5 µM (active); in test [9], 31.8 µM (active); in [10], 33 µM (active); in test [12], 30.4 µM (active); in test [14], 31.1 µM (active). The AC50 in test [15] was 31.1 µM (active); in [16], 31.5 µM (active); in test [19], 13.7 µM (active); in test [20], 30.2 µM (active). Moreover, the result in test [11], in test [13], in test [17] and in test [18] was inactive.

As for `C=C(C)C(N)=O`, the outcome in [1], in [2], in test [3], in test [4], in test [5] and in test [6] was inactive. Also, the outcome in test [7], in [8], in [9], in [10], in [11] and in [12] was inactive. Moreover, the result in test [13], in [14], in test [15], in test [16], in test [17] and in [18] was inactive. For the same compound, the outcome in test [19] and in test [20] was inactive.
